Experiment [1] is described as follows: qHTS assay to identify small molecule antagonists of the peroxisome proliferator-activated receptor delta (PPARd) signaling pathway - cell viability counter screen (AID 743213; active = well fitted curve in the direction sought with a large enough effect in the repeat runs; an effect the other way counts as inactive or inconclusive; also: nearly all actives have a fitted effect of over 50% in size). In a few lines: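 In this counter screen, HEK293H cells carrying a UAS-beta-lactamase reporter are co-treated with test compounds and 300 nM L165041 (final) for 17 h at 37 C; cell viability is quantified by CellTiter-Glo luminescence.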
For orientation: Quantitative high-throughput screening tests each substance at several concentrations.

A short description of experiment [2]: qHTS assay to identify small molecule agonists of the farnesoid-X-receptor (FXR) signaling pathway - cell viability counter screen (AID 743218; active = well fitted curve in the direction sought with a large enough effect in the repeat runs; an effect the other way counts as inactive or inconclusive; also: nearly all actives have a fitted effect of over 45% in size). Put shortly: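 Cytotoxicity counter-screen run in parallel, same wells: FXR-UAS-bla HEK 293T cells dosed 16 h at 37 C, viability read by CellTiter-Glo luminescence after 30 min at room temperature.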
Experiment [3] in a line: qHTS assay to identify small molecule antagonists of the farnesoid-X-receptor (FXR) signaling pathway - cell viability counter screen (AID 743221; active = well fitted cell-killing curve with a large enough effect in the repeat runs, not every such curve was filed as active; also: nearly all actives have a fitted effect of over 50% in size). In a few lines:
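CellTiter-Glo, 30 min RT, luminescence; same wells as the LiveBLAzer FRET read. Cells: FXR-UAS-bla HEK 293T. Treatment: compound with chenodeoxycholic acid 50 uM final, 16 h at 37 C.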

For experiment [4], the target named is Vitamin D3 receptor (Homo sapiens) (UniProt P11473). The experiment is described as follows: qHTS assay to identify small molecule agonists of the vitamin D receptor (VDR) signaling pathway (AID 743222). In a few lines:
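Quantitative HTS agonist-mode screen: compounds in DMSO were pin-transferred onto VDR-bla cells and incubated 16 h at 37C, 5% CO2. Reporter activity was detected with LiveBLAzer B/G FRET substrate after 2 h at room temperature.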

Experiment [5] in a line: qHTS assay to identify small molecule agonists of the NFkB signaling pathway (AID 1159509; active = well fitted curve in the direction sought with a large enough effect in the signal ratio in the repeat runs, not every such curve was filed as active; the % refers to the signal ratio; also: series mostly up to about 61 µM). Put shortly:
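ME-180 NFkB-bla, 2,000 cells/well, overnight plating; cpd pinned in DMSO, 5 h 37 C; B/G FRET substrate 1.5 h RT; ex 405, em 460/530 nm.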

Experiment [6] can be described thus: qHTS assay to identify small molecule agonists of the NFkB signaling pathway - cell viability counter screen (AID 1159515). Also: series mostly up to about 61 µM; nearly all actives have a fitted effect of over 55% in size. Put shortly:
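Multiplexed viability readout: after the 5 hr compound exposure and 1.5 hr FRET substrate step, CellTiter-Glo reagent went into the same NFkB-bla ME-180 wells; ATP luminescence was measured after 30 min at room temperature.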

Experiment [7] can be described thus: qHTS assay to identify small molecule agonists of the endoplasmic reticulum stress response signaling pathway (AID 1159516; active = well fitted activation curve with a large enough effect in the signal ratio in the repeat runs, not every such curve was filed as active; the % refers to the signal ratio). Put shortly: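 Tox21 10K library screened in quantitative HTS format on ESRE-bla HeLa cells, a beta-lactamase reporter under ER stress response element control; 5 hr treatment, FRET read.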
Experiment [8] in a line: qHTS assay to identify small molecule agonists of the endoplasmic reticulum stress response signaling pathway - cell viability counter screen (AID 1159517). Also: series mostly up to about 61 µM; nearly all actives have a fitted effect of over 50% in size. In a few lines: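 ESRE-bla HeLa cells, 1,500 per well, seeded overnight then treated with compounds for 5 hr at 37 C. After the beta-lactamase read, viability in the same wells is measured by CellTiter-Glo luminescence after 30 min at room temperature.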

Experiment [9] can be described thus: qHTS assay to identify small molecule antagonists of the retinoid-related orphan receptor gamma (ROR-gamma) signaling pathway - cell viability counter screen (AID 1159520; active = well fitted curve in the direction sought with a large enough effect in the repeat runs; an effect the other way counts as inactive or inconclusive; also: nearly all actives have a fitted effect of over 50% in size; also: potency is read from the fitted curve at half-maximal effect). In a few lines:
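Tet-on ROR gamma CHO cells were given compounds for 2 hr, then doxycycline hyclate at 1 uM final, and incubated 16 hr at 37 C. Viability was measured as ATP content by CellTiter-Glo luminescence.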

For experiment [10], the target named is Nuclear receptor ROR-gamma (Homo sapiens) (UniProt P51449). The experiment can be described thus: qHTS assay to identify small molecule antagonists of the retinoid-related orphan receptor gamma (ROR-gamma) signaling pathway (AID 1159521; active = well fitted curve in the direction sought with a large enough effect in the repeat runs; an effect the other way counts as inactive or inconclusive; also: nearly all actives have a fitted effect of over 50% in size; also: potency is read from the fitted curve at half-maximal effect). Put shortly:
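Readout: ONE-Glo luciferase luminescence, 30 min at room temperature. System: Tet-on RORγ CHO, RORE-LUC. Sequence: compound 2 h, doxycycline 1 uM final, 16 h at 37 C.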

A short description of experiment [11]: qHTS assay to identify small molecule agonists of the AP-1 signaling pathway - cell viability counter screen (AID 1159525). Also: nearly all actives have a fitted effect of over 55% in size. In a few lines:
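AP-1-bla ME-180 cells in Opti-MEM with 0.5% dialyzed FBS, compound exposure 5 h at 37 C in 15-point titration. Viability read in the same wells as ATP content by CellTiter-Glo luminescence, normalised to tetra-n-octylammonium bromide and DMSO controls.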

Experiment [12] is described as follows: qHTS assay to identify small molecule agonists of the AP-1 signaling pathway (AID 1159526).
Experiment [13] concerns the target Peroxisome proliferator-activated receptor delta (Homo sapiens) (UniProt Q03181). The experiment is described as follows: qHTS assay to identify small molecule antagonists of the peroxisome proliferator-activated receptor delta (PPARd) signaling pathway (AID 743215; active = well fitted inhibition curve with a large enough effect in the signal ratio in the repeat runs, not every such curve was filed as active; the % refers to the signal ratio;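 also: cells stimulated with agonist L165041 at 300 nM final during compound exposure; series mostly up to about 62 µM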). In a few lines:
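Inhibition of L165041-driven (300 nM final) PPARd signaling is scored in HEK293H UAS-bla cells. Exposure lasts 17 h at 37 C; beta-lactamase activity is then read by FRET substrate fluorescence after 2 h at room temperature.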

In experiment [14] the target is Vitamin D3 receptor (Homo sapiens) (UniProt P11473). The experiment is described as follows: qHTS assay to identify small molecule antagonists of the vitamin D receptor (VDR) signaling pathway (AID 743223; active = well fitted inhibition curve with a large enough effect in the signal ratio in the repeat runs, not every such curve was filed as active; the % refers to the signal ratio). In a few lines: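 After VDR-bla cells are plated and left 4 h at 37C, DMSO-dissolved compounds and 3 nM (final) calcitriol agonist are added. Incubation continues 16 h at 37C; FRET beta-lactamase substrate then develops 2 h at room temperature.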

The nature of experiment [15]: qHTS assay to identify small molecule agonists of the vitamin D receptor (VDR) signaling pathway - cell viability counter screen (AID 743224; active = well fitted curve in the direction sought with a large enough effect in the repeat runs; an effect the other way counts as inactive or inconclusive; also: nearly all actives have a fitted effect of over 50% in size; also: potency is read from the fitted curve at half-maximal effect). Put shortly: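 Viability is measured in the same wells as the VDR-bla reporter assay: after 16 h compound treatment and 2 h substrate loading, CellTiter-Glo is added and luminescence read 30 min later.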
Experiment [16] in a line: qHTS assay to identify small molecule antagonists of the vitamin D receptor (VDR) signaling pathway - cell viability counter screen (AID 743225; active = well fitted curve in the direction sought with a large enough effect in the repeat runs; an effect the other way counts as inactive or inconclusive; also: nearly all actives have a fitted effect of over 50% in size). Put shortly:
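Cytotoxicity toward the VDR-bla HEK 293T line was scored by ATP-based CellTiter-Glo luminescence, read in the wells already used for the beta-lactamase readout after 16 h compound treatment under 3 nM 1-alpha,25-dihydroxyvitamin D3 stimulation.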

Experiment [17] deals with Peroxisome proliferator-activated receptor delta (Homo sapiens) (UniProt Q03181). The experiment can be described thus: qHTS assay to identify small molecule agonists of the peroxisome proliferator-activated receptor delta (PPARd) signaling pathway (AID 743212). Put shortly: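 GeneBLAzer UAS-bla HEK293H cells carrying a PPARδ construct were exposed to compounds at 37 °C. Beta-lactamase activity was read by FRET fluorescence after 2 h at room temperature with LiveBLAzer B/G substrate.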

For experiment [18], the target named is Bile acid receptor (Homo sapiens) (UniProt Q96RI1). The experiment is described as follows: qHTS assay to identify small molecule agonists of the farnesoid-X-receptor (FXR) signaling pathway (AID 743220; active = well fitted activation curve with a large enough effect in the signal ratio in the repeat runs, not every such curve was filed as active; the % refers to the signal ratio). Put shortly: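 Beta-lactamase reporter under UAS control in GeneBLAzer FXR HEK 293T cells (5000/well) measured with LiveBLAzer FRET substrate after 2 h at room temperature. Compound exposure lasted 16 h at 37C.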

For experiment [19] the target is unchanged. The experiment is described as follows: qHTS assay to identify small molecule antagonists of the farnesoid-X-receptor (FXR) signaling pathway (AID 743217; active = well fitted inhibition curve with a large enough effect in the signal ratio in the repeat runs, not every such curve was filed as active; the % refers to the signal ratio). Put shortly:
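Antagonist mode against 50 uM (final) chenodeoxycholic acid stimulation in FXR-bla HEK 293T cells, 16 h at 37 °C. Inhibition detected as reduced beta-lactamase activity via LiveBLAzer B/G FRET fluorescence after 2 h at room temperature.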

Results filed as inconclusive are left out. Calls of active or inactive are those of the source. Unless noted, calls follow the shape of the full dose curve.

Sequence of Vitamin D3 receptor (Homo sapiens) (P11473 whole entry, looked up): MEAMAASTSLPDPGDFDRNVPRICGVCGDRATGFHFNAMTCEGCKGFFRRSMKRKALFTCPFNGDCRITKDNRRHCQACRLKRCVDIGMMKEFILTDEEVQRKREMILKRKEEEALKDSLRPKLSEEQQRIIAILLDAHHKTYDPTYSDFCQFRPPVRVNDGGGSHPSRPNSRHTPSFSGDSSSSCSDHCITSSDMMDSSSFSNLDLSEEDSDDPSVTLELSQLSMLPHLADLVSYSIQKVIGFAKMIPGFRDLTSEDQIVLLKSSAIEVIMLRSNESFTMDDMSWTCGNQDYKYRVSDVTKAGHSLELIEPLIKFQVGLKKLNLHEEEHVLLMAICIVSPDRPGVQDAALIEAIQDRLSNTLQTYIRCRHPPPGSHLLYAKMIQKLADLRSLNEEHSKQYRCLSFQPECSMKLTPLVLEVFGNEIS
Sequence of Bile acid receptor (Homo sapiens) (Q96RI1 whole entry, looked up): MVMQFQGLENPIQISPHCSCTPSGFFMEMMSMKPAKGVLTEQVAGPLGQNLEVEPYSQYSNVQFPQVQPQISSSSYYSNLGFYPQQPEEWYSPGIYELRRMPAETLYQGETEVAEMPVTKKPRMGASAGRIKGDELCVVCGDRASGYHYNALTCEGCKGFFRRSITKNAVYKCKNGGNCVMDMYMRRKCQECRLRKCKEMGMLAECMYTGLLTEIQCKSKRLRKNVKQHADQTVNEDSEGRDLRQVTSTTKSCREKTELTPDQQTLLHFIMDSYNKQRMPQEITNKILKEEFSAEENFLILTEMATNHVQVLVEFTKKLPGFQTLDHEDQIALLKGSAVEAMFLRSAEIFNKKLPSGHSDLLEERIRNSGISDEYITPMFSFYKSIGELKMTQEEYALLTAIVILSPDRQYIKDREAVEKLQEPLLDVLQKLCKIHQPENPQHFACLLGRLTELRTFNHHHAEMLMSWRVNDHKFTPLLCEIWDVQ
Sequence of Peroxisome proliferator-activated receptor delta (Homo sapiens) (Q03181 whole entry, looked up): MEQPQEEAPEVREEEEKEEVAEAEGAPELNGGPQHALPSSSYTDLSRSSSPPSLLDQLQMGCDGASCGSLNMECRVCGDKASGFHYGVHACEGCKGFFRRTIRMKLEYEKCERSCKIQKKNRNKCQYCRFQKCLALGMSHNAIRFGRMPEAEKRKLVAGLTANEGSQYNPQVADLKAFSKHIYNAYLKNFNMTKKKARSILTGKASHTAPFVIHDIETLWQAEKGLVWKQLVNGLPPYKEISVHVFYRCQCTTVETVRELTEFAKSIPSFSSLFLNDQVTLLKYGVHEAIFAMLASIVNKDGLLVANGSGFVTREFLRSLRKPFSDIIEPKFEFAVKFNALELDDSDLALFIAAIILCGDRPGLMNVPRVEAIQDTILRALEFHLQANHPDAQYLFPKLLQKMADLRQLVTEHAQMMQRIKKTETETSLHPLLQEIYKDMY

As to `Fc1ccc(C2(Cn3cncn3)OC2c2ccccc2Cl)cc1` (centres undefined), the call in [1], in experiment [3], in experiment [4], in experiment [5], in experiment [6] and in experiment [7] was inactive. The call in experiment [12] was inactive. The Potency entry in experiment [2], in experiment [8], in [9], in experiment [10] and in [11] was “inactive” throughout.
For the molecule `NC(=O)O`, the outcome in [1], in [13], in experiment [3], in experiment [4], in experiment [14] and in experiment [16] was inactive. In addition, the result in [5], in [6], in experiment [7] and in [12] was inactive. Also, the Potency result in experiment [2], in experiment [15], in [8], in experiment [9], in [10] and in [11] was “inactive” in each case.
As to `Nc1cnn(-c2ccccc2)c(=O)c1Cl`, the molecule was classed as inactive in experiment [1], in experiment [13], in [3], in experiment [4], in experiment [16] and in [5]. Also, the molecule was called inactive in [6], in experiment [7] and in experiment [12]. In addition, the Potency entry in experiment [2], in experiment [15], in experiment [8], in [9], in experiment [10] and in experiment [11] was “inactive” throughout.
`CCCSP(=S)(OCC)Oc1ccc(Cl)cc1Cl` (centres undefined): the molecule was called inactive in experiment [17], in experiment [1], in experiment [13], in experiment [3], in [4] and in experiment [14]. Further, the molecule was classed as inactive in experiment [16], in experiment [5], in experiment [6] and in experiment [7]. Besides, the Potency result in experiment [8], in experiment [9], in [10] and in experiment [11] was “inactive” in each case.
With `c1cc[c]([Hg][c]2ccccc2)cc1`, the call in experiment [17], in experiment [1], in experiment [3], in [4], in experiment [16] and in [5] was inactive. The molecule was classed as inactive in experiment [6] and in [7]. The Potency in experiment [15] is 49 µM (active); in [9], 27.3 µM (active); in experiment [10] it was 19.3 µM (active). The Potency entry in [8] and in experiment [11] was “inactive” each time.
`Nc1cc2c3c(c1)C(c1ccccc1)=N[C@@H](NC(=O)c1cccnc1)C(=O)N3CC2`: the molecule was classed as inactive in [1], in [13], in experiment [3], in experiment [4], in experiment [16] and in experiment [5]. The call in [6], in experiment [7] and in experiment [12] was inactive. For the same molecule, the Potency result in [2], in [15], in [8], in experiment [9], in experiment [10] and in experiment [11] was “inactive” in each case.
For the molecule `O=S(=O)(O)C(F)(F)C(F)(F)C(F)(F)C(F)(F)C(F)(F)C(F)(F)F`, the call in [1], in experiment [13], in [18], in experiment [3], in experiment [4] and in experiment [16] was inactive. Further, the outcome in [5], in [6], in [7] and in [12] was inactive. Besides, the Potency entry in experiment [8], in [9], in experiment [10] and in experiment [11] was “inactive” in each case.
Consider `CC(C)CP(=S)(S)CC(C)C`, for which the Potency entry in experiment [19], in experiment [8], in experiment [9] and in experiment [11] was “inactive” throughout. Also, the call in experiment [3], in experiment [16], in [5], in experiment [6] and in [7] was inactive. The Potency in experiment [10] is 24.3 µM (active).
Regarding `CCOC(=O)N(C)C(=O)CSP(=S)(OCC)OCC`, the molecule was called inactive in experiment [17], in [1], in [18], in experiment [3], in [4] and in [5]. Besides, the result in experiment [6], in [7] and in [12] was inactive. Further, the Potency entry in [2], in experiment [15], in experiment [8], in experiment [9], in experiment [10] and in [11] was “inactive” each time.
With `CCOC(=O)NC(=S)Nc1ccccc1NC(=S)NC(=O)OCC`, the result in [1], in experiment [13], in experiment [3], in experiment [4], in experiment [16] and in experiment [5] was inactive. The outcome in experiment [6], in experiment [7] and in experiment [12] was inactive. Also, the Potency entry in experiment [2], in experiment [15], in experiment [8], in experiment [9], in [10] and in [11] was “inactive” in each case.

The values are drawn from PubChem BioAssay (Tox21).
